Screens: PubChem, National Center for Advancing Translational Sciences (NCATS)
FMDV inh = High Throughput Screening for Foot and Mouth Disease Virus Antivirals. Potency, µM (doses to about 57.9 µM), inactives show at the highest dose activity change, negative = inhibition, usual class: inhibitors. AID 1159524, 2015. FMDV antiviral cell-based qHTS. 1.2% of 410,000 active; calls by dose curve; tested in HEK293T cells; also: read-out not given here; potency is read from the fitted curve at half-maximal effect; nearly all actives have a fitted effect of over 45% in size
LASV entry inh = qHTS for Inhibitors of binding or entry into cells for Lassa Virus; Lassa virus pseudotype entry inhibition, cell reporter; Potency, µM (series often up to 37.9 µM), for inactives: at the highest dose activity change, negative = inhibition, usual class: inhibitors; AID 540256, 2011; 1.2% of 300,000 active; calls by dose curve; tested in HEK293 cells; also: potency is read from the fitted curve at half-maximal effect; nearly all actives have a fitted effect of over 50% in size
HCMV inh = qHTS Assay for inhibitors of the human cytomegalovirus (HCMV) | HFF cells, HCMV-luciferase reporter, 72 h; stronger effect = lower value | activity change, negative = inhibition, % at 57.5 µM | 4.5% of 410,000 active | AID 1259415, 2018; in the data active = activity change below about -60%; inconclusive = no clear call, values can overlap the other calls; inactive = above about -39%
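Two compound doses tested in HFFs infected with HCMV-luciferase, MOI 1 PFU/cell, 72 h at 37C. Lysate luminescence read with OneGlo; data normalized against buffer-only and 10uM Salinomycin inhibitor controls.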
Marburg entry inh = qHTS for inhibitors of binding or entry into cells for Marburg Virus; Potency, µM (series often up to 37.8 µM), for inactives: at the top dose activity change, negative = inhibition, most hits filed as inhibitors; Marburg virus pseudotyped entry inhibition, cell reporter; AID 540276, 2011; 1.8% of 300,000 active; calls by dose curve; tested in HEK293 cells; also: potency is read from the fitted curve at half-maximal effect
* marks the source's active call; other numbers are inactive results; ? = inconclusive; . = not tested or not shown; [ ] = remark or other dose. Sampled rows, rich in hits. Any-hit rate of the full collection: about 6.2%. % is scaled to controls: 0 for no effect and ±100 for the full control effect.

SMILES	FMDV inh	LASV entry inh	HCMV inh	Marburg entry inh
Cc1cccc(C(=O)Nc2cccc3c2CCCC3)c1	23%	28%	-101*	3%
CCc1nnc(NC(=O)c2nc(SCc3ccccc3F)ncc2Cl)s1	-9%	10%[46.1 µM]	4	-5%[46.1 µM]
CN(C)S(=O)(=O)c1cccc(C(=O)NC2CCCc3ccccc32)c1 (stereo unspecified)	53%	19%	74	1%
COC(=O)c1[nH]c2c(c1C)C(=O)CC(c1cc(OC)c(OC)c(OC)c1)C2 (stereo unspecified)	?	.	-74*	.
Cc1c2cnn(CC(=O)NCCN3CCOCC3)c(=O)c2c(C)n1Cc1ccc(F)cc1	0%	.	-72*	.
COc1ccc(C2=CC(=O)C[C@H](c3ccc(OC)cc3)C2)cc1	28%	.	63	.
COc1ccc2[nH]cc(CCN(C)C)c2c1	-23%	.	-9	?
Cc1ccc(-c2c[n+](CC(=O)N3c4ccccc4Sc4ccccc43)c3n2CCC3)cc1	?	-19%	-87*	-12%
COc1ccc(-n2c(C)c(C(C)=O)c3cc(OC(=O)c4ccc(C)cc4)ccc32)cc1	-18%	-24%[46.1 µM]	-75*	.
COc1ccccc1C(=O)NNC(=O)CCCN1C(=O)/C(=C/c2cccs2)SC1=S	0%	1%	-68*	7%
COc1ccc(NS(=O)(=O)c2ccc(N)cc2)nn1	18%	-9%	.	-15%
Cc1ccc(C)c(CSc2cn(CCNC(=O)c3cccs3)c3ccccc23)c1	?	?	-83*	?
CCC(CC)C(=O)c1c[nH]c(C(=O)NCc2ccncc2)c1	-10%	-23%	-27	?
COc1cc(/C=C(\C#N)C(=O)NC2CCCCC2C)ccc1OS(=O)(=O)c1ccc(C)cc1 (stereo unspecified)	25µM*	?	-35	-4%
CC(C)(C)c1ccc(Cn2cnc(-c3ccc([N+](=O)[O-])cc3)c2)cc1	12%	8.9µM*	56	?
CCCCNc1nc(=S)[nH]c2cc(OC)c(OC)cc12	11%	0%	41	0%[46.1 µM]
O=C(COC(=O)Cc1ccsc1)NCc1ccc(Cl)cc1	0%	.	-32	.
Cc1cccc(N2C(=O)/C(=C/c3ccc(N4CCN(C)CC4)o3)C(=O)NC2=S)c1C	-17%	-12%	-64*	-15%
CCOc1cc(/C=C/c2nc3ccccc3c(=O)[nH]2)ccc1O	0%	.	109	.
C[C@@H]1CN([C@H](C)CO)C(=O)CCCn2nncc2CO[C@H]1CN(C)Cc1ccc2cccnc2c1	-2%	.	1	.
Brc1ccc2[nH]c3c(c2c1)CCC3	-3%	8.9µM*	-70*	?
CCC(C)Nc1nc2c(c(=O)[nH]c(=O)n2C)n1CCC(C)C (stereo unspecified)	-18%	-8%	13	-1%
CS(=O)(=O)NCCNc1ccc(C(F)(F)F)cc1[N+](=O)[O-]	22%	.	-15	.
O=C(Nc1ccc(Oc2cccc3ccccc23)cc1)c1ccco1	0%	?	-68*	?
COCCn1c(C)cc(C(=O)COC(=O)c2ccc(S(=O)(=O)N(C)C)cc2)c1C	-16%	0%[46.1 µM]	-88*	5%[46.1 µM]
SMILES	FMDV inh	LASV entry inh	HCMV inh	Marburg entry inh
CCOc1ccc(-c2cc(C(=O)NCCCn3ccnc3)c3ccccc3n2)cc1	6%	.	-10	.
O=C(COC(=O)C1=Cc2ccccc2OC1)NCc1ccccc1	-8%	-19%	-12	26%
CC(NS(=O)(=O)OCC(Cl)(Cl)Cl)c1ccc(C(C)(C)C)cc1 (stereo unspecified)	22µM*	.	38	.
O=c1c2cccnc2[nH]c(=S)n1CCCN1CCN(c2ccc(F)cc2)CC1	-19%	5.8µM*	-24	4.6µM*
O=C(c1ccco1)N1CCCC(c2nc(-c3ccc(S(=O)(=O)NCc4ccccc4)cc3)no2)C1 (stereo unspecified)	?	?	-88*	?
Cc1cc(C)c(S(=O)(=O)NCCc2csc3nc(-c4ccc(Cl)cc4)nn23)c(C)c1	4%	-1%[46.1 µM]	-66*	.
COC(=O)C1=CN(Cc2ccc(OC)c(OC)c2)C=C(C(=O)OC)C1c1cccc(F)c1	?	.	-2	.
CC(Cc1cccs1)NC(=S)Nc1ccc(Cl)cc1 (stereo unspecified)	21%	-4%	-92*	?
COC(=O)c1ccc2c(=O)[nH]c(COC(=O)CCC(=O)c3ccc(Cl)cc3)nc2c1	0%	9%	10	13%[46.1 µM]
COc1ccc(/C=N/n2c(SC)nnc2-c2ccccc2)c(OC)c1OC	-29%	3.5µM*	?	5µM*
